Experimental data from publication PMC4336329 (PLoS ONE, 2015).
Screen size: about 310,000 compounds; about 2,200 (0.71%) showed an effect of 50% or more. The effect is printed as a negative number. This excerpt belongs to a sample that is enriched for strong results.

These molecules were tested against human ether-à-go-go-related gene (hERG) potassium channel (human, UniProt Q12809) (assay: primary screen, population patch clamp on CHO cells stably expressing hERG; higher = less effect of the substance).
human ether-à-go-go-related gene (hERG) potassium channel, sequence (Q12809 whole entry, looked up): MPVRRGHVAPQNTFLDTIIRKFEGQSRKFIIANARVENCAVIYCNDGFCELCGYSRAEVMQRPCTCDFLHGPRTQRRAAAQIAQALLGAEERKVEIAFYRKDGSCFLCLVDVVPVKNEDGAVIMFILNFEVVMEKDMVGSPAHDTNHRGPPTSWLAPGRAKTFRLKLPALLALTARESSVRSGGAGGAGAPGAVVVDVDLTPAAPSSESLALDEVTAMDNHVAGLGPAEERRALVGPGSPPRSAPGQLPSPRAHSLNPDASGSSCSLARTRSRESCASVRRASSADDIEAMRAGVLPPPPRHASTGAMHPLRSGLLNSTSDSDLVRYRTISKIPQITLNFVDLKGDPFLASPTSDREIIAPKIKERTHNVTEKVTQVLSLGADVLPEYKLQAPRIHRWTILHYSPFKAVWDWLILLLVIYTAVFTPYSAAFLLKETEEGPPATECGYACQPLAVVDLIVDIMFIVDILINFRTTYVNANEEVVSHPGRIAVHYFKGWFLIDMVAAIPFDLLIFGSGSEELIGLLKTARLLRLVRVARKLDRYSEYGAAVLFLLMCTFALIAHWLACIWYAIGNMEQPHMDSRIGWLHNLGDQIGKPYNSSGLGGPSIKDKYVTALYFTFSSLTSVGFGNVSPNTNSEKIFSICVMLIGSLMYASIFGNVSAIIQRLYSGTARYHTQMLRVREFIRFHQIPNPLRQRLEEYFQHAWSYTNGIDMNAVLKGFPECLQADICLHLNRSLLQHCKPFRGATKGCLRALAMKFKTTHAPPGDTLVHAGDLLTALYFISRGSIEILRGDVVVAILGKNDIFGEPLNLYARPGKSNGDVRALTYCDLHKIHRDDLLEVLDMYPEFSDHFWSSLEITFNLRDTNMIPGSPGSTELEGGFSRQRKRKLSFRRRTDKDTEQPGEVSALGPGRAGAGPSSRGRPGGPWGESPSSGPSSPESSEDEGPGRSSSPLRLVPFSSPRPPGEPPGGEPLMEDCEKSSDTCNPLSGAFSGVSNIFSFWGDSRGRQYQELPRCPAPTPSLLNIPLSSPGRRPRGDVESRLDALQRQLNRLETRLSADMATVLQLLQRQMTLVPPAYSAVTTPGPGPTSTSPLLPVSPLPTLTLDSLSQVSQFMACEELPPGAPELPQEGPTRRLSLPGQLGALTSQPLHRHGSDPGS

SMILES | hERG current change (%, negative = inhibition) at 1uM [%]
Cc1cc(SCC(=O)N/N=C/c2ccc(O)cc2O)c(C)cc1Br | 8.67
COc1ccc(CSC2=NCCN2)cc1Br | 10.8
Cc1ccc(-c2nc3cccnc3o2)cc1NC(=O)COc1ccc(C(C)(C)C)cc1 | 7.31
CCOc1ccc(C(=O)CCC(=O)N2CCC(C(=O)OC)CC2)cc1 | 10.1
NC(=O)c1ccc(NC(=O)CCCNC(=O)c2ccc(Cl)cc2)cc1 | 16.6
COc1ccc([C@@H]2[C@@H](C(=O)C(C)(C)C)N3N=Cc4ccccc4[C@@H]3C23C(=O)OC(C)(C)OC3=O)cc1OC | -5.04
COc1ccc2nc(N=NC3=C(O)CC(C)(C)CC3=O)sc2c1 | 7.73
COc1ccccc1NC(=O)COC(=O)/C=C/c1ccc2c(c1)OCO2 | 9.01
CCN1CCN(C(CNS(=O)(=O)c2ccc(OC)c(C)c2)c2cccnc2)CC1 (centres unmarked) | -27.5
CCOC(=O)c1c(CN2CCN(C)CC2)n(C)c2cc(Br)c(OC)cc12 | -12.4
Cc1cc(C(C)(C)C)ccc1OCCN(C)C | -15.1
COc1ccc(CCNC(=O)/C(=C/c2cccnc2)NC(=O)c2ccccc2)cc1 | 3.27
CC[n+]1c(/C=C/C=C/c2ccc(N(C)C)cc2)sc2ccccc21.[O-][Cl+3]([O-])([O-])[O-] | -29
O=C(NCCS(=O)(=O)N1CCN(c2ccccc2F)CC1)C1CC(=O)N(c2ccccc2)C1 (centres unmarked) | 11.6
O=C(Cn1nnc(-c2ccccc2-n2cnnn2)n1)c1ccccc1 | 5.12
CCOCCCN(C)C1CCN(C(=O)c2oc3ccccc3c2NC(=O)c2cccc([N+](=O)[O-])c2)CC1 | -86
CC1CCCN(CCCNC(=O)c2cn(C)c3ccc(S(=O)(=O)N(C)C4CCCCC4)cc3c2=O)C1 (centres unmarked) | -13.2
CCC(C)NC(=O)Cn1nc(Cc2ccncc2)c2ccccc2c1=O (centres unmarked) | 10.1
Cc1nn2c(-c3ccccc3)ccnc2c1-c1ccccc1 | 7.57
OCCN(Cc1nc(-c2ccc3c(c2)OCO3)no1)Cc1cccs1 | 7.42
O=C(CCc1nnc(CCCCc2ccccc2)o1)NCCN1CCOC1=O | 9.65
CCOc1cc(C2c3c(n[nH]c3C)C(=O)N2c2ccc(Br)cc2)ccc1O (centres unmarked) | 10.8

SMILES | hERG current change (%, negative = inhibition) at 1uM [%]
COc1ccc(N2CCN(c3ncnc4c3cnn4-c3ccc(C)cc3C)CC2)cc1 | 13.6
Nc1[nH]c(=O)nc(Nc2ccccc2)c1N=O | 8.79
CCOC(=O)c1ccccc1NC(=O)[C@@H]1CCCN1C(=O)OC(C)(C)C | 3.14
COc1ccc(C2c3c(ccc4ccccc34)Oc3ncn4nc(Cc5ccc(OC)c(OC)c5)nc4c32)cc1 (centres unmarked) | 2.05
CCN1/C(=C/c2ccc3cc(C)ccc3[n+]2CC)Sc2ccccc21.[I-] | -100
CCOCCCN(C)C1CCN(C(=O)c2oc3ccccc3c2NC(=O)Cc2ccc([N+](=O)[O-])cc2)CC1 | -89.1
CC(=O)c1c(C(C)=O)c(C)n(C(c2ccccc2)c2ccccc2)c1C | -4.36
O=C(c1cn(-c2ccccc2)nc1-c1cccs1)N1CCOCC1 | 4.92
Cc1cccn2c(=O)c3cc(C(=O)NC4CCCC4)c(=N)n(CCc4ccccc4)c3nc12 | -33.8
COc1ccc(Cc2noc(CN3CCCN(C4Cc5ccccc5C4)CC3)n2)cc1OC | -44.4
O=C(Nc1ccnn1C1CCN(Cc2ccc(C#CCCO)cc2)CC1)c1cccc(F)c1 | -37.5
COc1ccccc1OCC(O)Cn1c(=N)n(CCN2CCCCC2)c2ccccc21.Cl (centres unmarked) | -27.9
Cc1cc(=O)c(C(=O)O)nn1-c1cccc(C(F)(F)F)c1 | -78.9
Cc1c(C(=O)N(C)Cc2ccccc2)oc2ccc(S(=O)(=O)N3CCCC3)cc12 | -0.449
COc1ccc(C2c3ccc4ccccc4c3Oc3ncn(CCN(C)C)c(=N)c32)cc1 (centres unmarked) | -40.1
Cc1c(CN(C)C(=O)c2nn(C)cc2[N+](=O)[O-])cnn1C | 10.8
COc1cc(OC)cc(C(=O)NC(=S)Nc2nnn(C)n2)c1 | 13
C=CCn1c(SCC(=O)Nc2ccc(N3CCOCC3)cc2)nnc1-c1ccco1 | 8.51
CCOc1ccccc1NC(=O)CSc1nc2cccnc2n1C | 5.84
CCN1CCN(c2nc3c(c(=O)[nH]c(=O)n3C)n2Cc2ccccc2)CC1 | 1.8
O=CN1CCCN(C(=O)CC2C(=O)NCCN2Cc2cccc(Oc3ccccc3)c2)CC1 (centres unmarked) | -14.6
CCCn1c(N)c(C(=O)CSc2nnc3n2CCCCC3)c(=O)[nH]c1=O | 4.02

SMILES | hERG current change (%, negative = inhibition) at 1uM [%]
Cc1cc(N2CCN(c3ccc([N+](=O)[O-])c4cccnc34)CC2)c2ccccc2n1 | -13.9
O=C(NCc1cccnc1)c1cccn2c(=O)c3sccc3nc12 | -16.3
COc1ccc2[nH]c(C(=O)O)c(CCNC(=O)/C=C/c3ccc(O)c(OC)c3)c2c1 | 13.1
COc1cccc(OC)c1CN1CCCC(C(=O)c2ccccc2SC)C1 (centres unmarked) | -37.8
CCN1CCCC(OC(=O)C(c2ccccc2)c2ccccc2)C1.Cl (centres unmarked) | -53
CSc1sc(C(=O)Nc2ccc(F)cc2F)c2c1C=CCC2 | 11.8
CCN1CCCC1Cn1cnc2c([nH]c3ccc(Cl)cc32)c1=O (centres unmarked) | -69.4
O=C(C1CC(=O)N(c2ccc(F)cc2)C1)N1CCN(c2ccccc2)CC1 (centres unmarked) | -13.6
O=C(O)C(=O)O.c1ccc(CN2CCN(CCOCCOc3ccc4c(c3)CCC4)CC2)cc1 | 11.6
CCn1c(SCC(=O)Nc2nc(C)c(C)s2)nnc1-c1ccco1 | -11.2
O=C(CCS(=O)(=O)Cc1ccccc1)N1CCN(c2ccc([N+](=O)[O-])cc2)CC1 | -81
Cc1ccccc1NC(=O)N1CCN(C/C=C/c2ccccc2)CC1 | 11
Cc1sc2nc(CSc3ccccc3)nc(NCCN(C)C)c2c1C | -50.1
Cc1cc2cc3c(cc2nc1SCC(=O)N1c2ccccc2CC1C)OCO3 (centres unmarked) | 5.76
COc1ccc(OCC(=O)N2CCN(C(=O)c3ccc([N+](=O)[O-])cc3)CC2)cc1 | -43.2
COc1ccc(NC(=S)N(CCCN2CCCC(C)C2)Cc2cccs2)cc1 (centres unmarked) | -62.4
COc1cc(C2NC(=O)NC(C)=C2C(=O)NCc2ccccc2)c(Cl)cc1O (centres unmarked) | 13.7
O=C(NCCNC(=O)c1ccc(-c2ccc(Cl)c(Cl)c2)o1)c1cnccn1 | -54.4
Cc1ccc(-n2c(SCC(=O)N/N=C/c3ccc(C)s3)nnc2-c2ccccc2)cc1 | 7.01
COc1ccc(CN2CCCC(CNC(=O)c3ccc(F)cc3)C2)c(C)c1C (centres unmarked) | -46.2
COCCNC(=O)CSc1nc2ccccc2c(=O)n1CCC(=O)N1CCN(c2ccccc2)CC1 | 6.84
CN(C)CCNc1nc2c(c(=O)[nH]c(=O)n2C)n1CC(O)COc1ccc(Cl)cc1 (centres unmarked) | 5.04

SMILES | hERG current change (%, negative = inhibition) at 1uM [%]
Cc1cc(C)c(NC(=O)CCCSc2nnc(N)s2)c(C)c1 | -4.26
CCn1c(/N=C/c2ccc(OC)cc2O)nc2ccccc21 | 14
CCOC(=O)C1CCN(S(=O)(=O)c2cc3c(cc2C)NC(=O)CO3)CC1 | -13.1
O=C(CN(C(=O)c1csnn1)c1ccc2c(c1)OCCO2)NCc1ccc(F)cc1 | -1.13
CC(C)(C)c1ccc(C(=O)NCCc2ccccc2)cc1 | 6.65
CCCn1c(=N)n(CC(O)c2ccc(C)cc2)c2ccccc21.Cl (centres unmarked) | -14.9
Cc1nc2sccn2c(=O)c1CCN1CCC(=C(c2ccc(F)cc2)c2ccc(F)cc2)CC1 | -65
COC(=O)c1scc(C)c1S(=O)(=O)Nc1ccc(C)cc1 | 12.7
CCOC(=O)C1=C(C)OC(N)=C(C#N)C1c1ccc(C)o1 (centres unmarked) | 7.95
Cc1ccc(CSCCNS(C)(=O)=O)cc1 | 10.9
Cc1cc(NC(=O)c2ccccc2)n(-c2ccccc2)n1 | 12.1
O=C(Cn1ncc2c1-c1ccccc1OC2)N1CCN(Cc2ccccc2)CC1 | -58
CCOc1ccc(NC(=O)N(CCC(C)C)C2CCN(C(C)=O)CC2)cc1 | 7.21
CNC(=S)N(CCc1c(C)[nH]c2ccc(C)cc12)Cc1ccco1 | -2.69
CNC(=O)c1cc2c(=O)n3cc(C)ccc3nc2n(C(C)C)c1=N | -81.9
CCCOc1ccc(C(=O)N2CCN(c3ccc(N)cc3Cl)CC2)cc1 | -6.51
COc1ccc(-c2n[nH]c(=S)n2-c2ccc(Br)cc2)cc1OC | 16.7
c1cnc2ccc(C(c3nnnn3C3CCCC3)N3CCN4CCCC4C3)cc2c1 (centres unmarked) | -19.5
O=C(Nc1cc(=O)[nH]c2ncnn12)c1ccc(Cl)cc1Cl | -2.66
O=C(CSc1nnc(-c2cccnc2)n1-c1ccccc1)Nc1ccccc1 | -44.9
